One may read the AC50 as the concentration giving half of the maximal activity seen.

Records with an inconclusive call do not appear. Activity calls are given as the source filed them. Rule for the calls: active = hit-call score of the fitted dose curve at least 0.9, where 1 is the maximum; inconclusive = response in the unintended direction; inactive = score below 0.9.

One assay concerns the target PGR (gene 5241) (UniProt P06401). The assay can be described thus: NVS_NR_hPR: NovaScreen (NVS) Nuclear Receptor Binding Assay for human Progestron Receptor (PR) (AID 2283360).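 Note: active means loss of bound radioligand signal versus DMSO baseline.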 The gist of the method:
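Radioligand competition binding on receptor extracted from T47D cells, read by scintillation counting 18 h after dosing. Loss of signal versus DMSO; primary screen in duplicate at 25 uM, actives followed in concentration series.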

Assay [1] concerns the target guinea pig Sigma Receptor, Non-selective Binding, SIGMAR1 (gene 100135589) (UniProt Q60492). Description: NVS_OR_gSIGMA_NonSelective: NovaScreen (NVS) Nuclear Receptor Binding Assay for guinea pig Sigma Receptor, Non-selective Binding (AID 2283367). The gist of the method: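 Test chemicals were screened in duplicate at 25 uM, then in concentration series if active, against radioligand binding to guinea pig brain membranes; filtration and scintillation counting at 1 h measured remaining bound ligand.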

Assay [2] relates to guinea pig Dopamine Transporter (DAT), gene 100714898. Description: NVS_TR_gDAT: NovaScreen (NVS) Transporter Assay for guinea pig Dopamine Transporter (DAT) (AID 2283369).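 Note: active compounds lower bound radioligand signal relative to DMSO.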 In a few lines:
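Primary pass: duplicate wells at 25 uM, threshold e.g. 30% inhibition. Follow-up: singleton concentration-response, highest 50 uM. Radioligand binding on guinea pig striatal membranes, 2 h, filtration scintillation detection.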

Assay [3] deals with Retinoic acid receptor alpha (Homo sapiens) (UniProt P10276). Description: NVS_NR_hRARa_Agonist: NovaScreen (NVS) Nuclear Receptor Binding Assay for human Retinoic Acid Alpha Receptor Agonism (RAR) (AID 2283361). The gist of the method: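 Compounds screened at 25 uM, duplicate, then in concentration series if active. Detection: TR-FRET gain of signal versus DMSO after 2 h with cell-free extracted RARα.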
Retinoic acid receptor alpha (Homo sapiens), sequence (P10276 whole entry, looked up): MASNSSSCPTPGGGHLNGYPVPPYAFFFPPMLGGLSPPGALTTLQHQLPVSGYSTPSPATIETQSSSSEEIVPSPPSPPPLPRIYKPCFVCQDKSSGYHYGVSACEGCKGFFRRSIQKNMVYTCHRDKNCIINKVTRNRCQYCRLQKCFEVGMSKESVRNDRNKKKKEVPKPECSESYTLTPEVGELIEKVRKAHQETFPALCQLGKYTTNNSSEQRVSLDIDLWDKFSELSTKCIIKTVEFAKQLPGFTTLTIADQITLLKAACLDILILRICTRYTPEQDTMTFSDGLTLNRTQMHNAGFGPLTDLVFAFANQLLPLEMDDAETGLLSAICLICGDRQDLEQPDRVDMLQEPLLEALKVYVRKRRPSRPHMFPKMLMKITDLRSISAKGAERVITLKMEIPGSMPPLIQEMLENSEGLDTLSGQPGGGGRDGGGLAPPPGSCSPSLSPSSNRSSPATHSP

Assay [4] addresses Peroxisome proliferator-activated receptor gamma (Homo sapiens) (UniProt P37231). The assay can be described thus: NVS_NR_hPPARg: NovaScreen (NVS) Nuclear Receptor Binding Assay for human Peroxisome Proliferator-activated Receptor gamma (PPARg) (AID 2283370). The gist of the method: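 Extracted receptor protein, cell-free; compound incubated 2 h then fluorescence polarization read. Baseline: DMSO. Actives from 25 uM duplicate screen re-run across concentrations.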

Assay [5] concerns the target Glucocorticoid receptor (Homo sapiens) (UniProt P04150). The assay can be described thus: NVS_NR_hGR: NovaScreen (NVS) Nuclear Receptor Binding Assay for human Glucocorticoid Receptor (GR) (AID 2283363).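 Note: activity is loss of specific radioligand binding signal relative to DMSO.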 The gist of the method:
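Single-readout cell-free binding: radioligand plus extracted receptor, 16-hour dosing, filter radiodetection; 25 uM duplicate primary, concentration series secondary.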

For assay [6], the target named is rat Androgen Receptor (AR), Ar (gene 24208) (UniProt P15207). Description: NVS_NR_rAR: NovaScreen (NVS) Nuclear Receptor Binding Assay for rat Androgen Receptor (AR) (AID 2283366). In a few lines:
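Actives from a duplicate single-concentration (25 uM) primary run went on to concentration series. Displacement of radioligand was counted by filtration and scintillation, 18 h post-dose, using prostate extracts from testosterone-pretreated rats, with DMSO as baseline.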

Assay [7] deals with human Adenosine Transporter (Adot), SLC29A1 (gene 2030) (UniProt Q99808). Description: NVS_TR_hAdoT: NovaScreen (NVS) Transporter Assay for human Adenosine Transporter (Adot) (AID 2283368). In a few lines: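 Binding displacement on U937 extracted protein, read 1 h post-dose by filtration and scintillation counting. Primary duplicate test at 25 uM, then singleton concentration series with 50 uM top; DMSO baseline.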

In assay [8] the target is Nuclear receptor subfamily 1 group I member 2 (Homo sapiens) (UniProt O75469). The assay can be described thus: NVS_NR_hPXR: NovaScreen (NVS) Nuclear Receptor Binding Assay for human Pregnane X Receptor (PXR) (AID 2283365).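 Note: a drop in FRET signal versus DMSO baseline means the compound binds.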 In a few lines:
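Read-out: TR-FRET, human PXR, 2 h post-dosing, cell-free. Loss of signal vs DMSO taken as binding activity; 25 uM primary, concentration series secondary.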

Assay [9] deals with human Thyroid Receptor Alpha (TRa), THRA (gene 7067) (UniProt P10827). Description: NVS_NR_hTRa_Antagonist: NovaScreen (NVS) Nuclear Receptor Binding Assay for human Thyroid Receptor Alpha Antagonism (TRa) (AID 2283362).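 Note: activity is loss of signal relative to DMSO baseline.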 In a few lines: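 In this biochemical format, receptor protein is dosed with chemical and read after 1 hour via AlphaLISA. Decreases from the DMSO baseline indicate antagonist activity; screening used 25 uM in duplicate before concentration-response confirmation.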
human Thyroid Receptor Alpha (TRa), THRA (gene 7067), sequence (P10827 whole entry, looked up): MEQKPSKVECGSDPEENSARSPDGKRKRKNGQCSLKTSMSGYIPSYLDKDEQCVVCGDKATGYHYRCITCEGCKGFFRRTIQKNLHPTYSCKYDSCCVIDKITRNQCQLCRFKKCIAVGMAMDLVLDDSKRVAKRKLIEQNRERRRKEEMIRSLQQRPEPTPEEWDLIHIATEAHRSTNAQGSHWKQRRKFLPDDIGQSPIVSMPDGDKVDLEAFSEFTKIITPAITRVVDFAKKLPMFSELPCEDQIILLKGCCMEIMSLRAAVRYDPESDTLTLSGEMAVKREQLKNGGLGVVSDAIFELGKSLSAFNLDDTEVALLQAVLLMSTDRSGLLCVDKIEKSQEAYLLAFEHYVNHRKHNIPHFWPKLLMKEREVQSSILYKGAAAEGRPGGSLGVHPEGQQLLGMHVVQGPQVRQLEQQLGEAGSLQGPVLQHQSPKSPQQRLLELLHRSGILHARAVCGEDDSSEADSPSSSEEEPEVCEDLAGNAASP

Nuclear receptor subfamily 1 group I member 2 (Homo sapiens), sequence (O75469 whole entry, looked up): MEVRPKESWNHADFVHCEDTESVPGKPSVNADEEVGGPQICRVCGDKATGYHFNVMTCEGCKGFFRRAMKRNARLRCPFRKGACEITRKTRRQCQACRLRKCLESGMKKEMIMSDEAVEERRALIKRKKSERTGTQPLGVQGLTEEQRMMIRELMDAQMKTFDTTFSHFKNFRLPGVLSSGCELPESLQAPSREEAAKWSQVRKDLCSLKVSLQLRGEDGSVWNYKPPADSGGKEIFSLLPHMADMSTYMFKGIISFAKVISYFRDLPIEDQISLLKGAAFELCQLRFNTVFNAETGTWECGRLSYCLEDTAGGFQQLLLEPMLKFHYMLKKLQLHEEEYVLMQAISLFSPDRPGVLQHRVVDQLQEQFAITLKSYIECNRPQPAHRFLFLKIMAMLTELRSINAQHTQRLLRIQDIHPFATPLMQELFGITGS
guinea pig Sigma Receptor, Non-selective Binding, SIGMAR1 (gene 100135589), sequence (Q60492 whole entry, looked up): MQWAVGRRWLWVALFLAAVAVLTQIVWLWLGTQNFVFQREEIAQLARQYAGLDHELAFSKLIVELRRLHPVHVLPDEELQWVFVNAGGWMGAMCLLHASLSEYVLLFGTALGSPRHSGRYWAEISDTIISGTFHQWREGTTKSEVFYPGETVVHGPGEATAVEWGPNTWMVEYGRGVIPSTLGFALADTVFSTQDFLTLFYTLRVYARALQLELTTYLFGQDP
Glucocorticoid receptor (Homo sapiens), sequence (P04150 whole entry, looked up): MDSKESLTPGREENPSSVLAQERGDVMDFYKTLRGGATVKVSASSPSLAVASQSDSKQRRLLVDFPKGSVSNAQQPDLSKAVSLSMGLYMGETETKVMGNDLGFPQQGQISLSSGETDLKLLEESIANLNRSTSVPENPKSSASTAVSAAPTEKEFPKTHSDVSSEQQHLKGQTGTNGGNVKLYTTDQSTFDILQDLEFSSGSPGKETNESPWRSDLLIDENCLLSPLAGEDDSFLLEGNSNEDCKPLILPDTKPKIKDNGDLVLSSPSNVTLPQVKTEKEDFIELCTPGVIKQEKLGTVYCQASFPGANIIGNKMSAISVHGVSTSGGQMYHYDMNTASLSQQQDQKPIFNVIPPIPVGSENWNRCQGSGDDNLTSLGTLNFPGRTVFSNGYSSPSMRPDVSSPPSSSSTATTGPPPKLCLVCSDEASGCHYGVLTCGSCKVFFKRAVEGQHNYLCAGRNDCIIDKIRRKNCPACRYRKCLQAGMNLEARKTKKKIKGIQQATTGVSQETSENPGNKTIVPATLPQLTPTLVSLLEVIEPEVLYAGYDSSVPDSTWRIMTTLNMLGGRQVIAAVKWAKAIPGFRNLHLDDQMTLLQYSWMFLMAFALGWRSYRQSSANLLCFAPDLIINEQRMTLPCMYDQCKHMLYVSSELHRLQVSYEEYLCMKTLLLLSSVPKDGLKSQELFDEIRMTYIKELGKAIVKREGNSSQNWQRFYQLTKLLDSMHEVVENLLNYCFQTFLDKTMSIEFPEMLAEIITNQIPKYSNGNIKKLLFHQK
PGR (gene 5241), sequence (P06401 whole entry, looked up): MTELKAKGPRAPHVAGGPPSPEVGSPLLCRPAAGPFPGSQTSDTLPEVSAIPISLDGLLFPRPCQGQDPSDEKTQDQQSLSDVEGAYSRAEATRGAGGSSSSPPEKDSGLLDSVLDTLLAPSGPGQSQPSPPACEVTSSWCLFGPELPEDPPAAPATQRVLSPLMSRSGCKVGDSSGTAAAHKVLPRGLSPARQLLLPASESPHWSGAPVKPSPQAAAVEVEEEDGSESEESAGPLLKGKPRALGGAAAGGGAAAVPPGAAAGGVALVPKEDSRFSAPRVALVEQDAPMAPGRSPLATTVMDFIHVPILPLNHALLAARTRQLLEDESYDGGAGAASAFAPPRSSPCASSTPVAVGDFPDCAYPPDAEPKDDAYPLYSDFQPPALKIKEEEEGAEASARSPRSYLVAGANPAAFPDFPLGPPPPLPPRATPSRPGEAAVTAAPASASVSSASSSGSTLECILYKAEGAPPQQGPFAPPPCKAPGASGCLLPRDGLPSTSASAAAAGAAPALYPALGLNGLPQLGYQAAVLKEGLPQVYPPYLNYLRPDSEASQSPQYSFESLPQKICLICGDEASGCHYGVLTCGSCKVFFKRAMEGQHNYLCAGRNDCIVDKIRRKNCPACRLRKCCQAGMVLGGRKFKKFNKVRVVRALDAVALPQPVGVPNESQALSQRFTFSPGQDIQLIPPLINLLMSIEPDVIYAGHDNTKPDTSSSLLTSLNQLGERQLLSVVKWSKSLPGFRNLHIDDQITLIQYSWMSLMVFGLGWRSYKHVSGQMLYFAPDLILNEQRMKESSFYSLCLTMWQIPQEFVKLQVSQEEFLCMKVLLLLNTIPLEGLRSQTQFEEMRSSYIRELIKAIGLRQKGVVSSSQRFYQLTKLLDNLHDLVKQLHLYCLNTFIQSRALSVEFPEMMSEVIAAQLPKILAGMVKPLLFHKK
Peroxisome proliferator-activated receptor gamma (Homo sapiens), sequence (P37231 whole entry, looked up): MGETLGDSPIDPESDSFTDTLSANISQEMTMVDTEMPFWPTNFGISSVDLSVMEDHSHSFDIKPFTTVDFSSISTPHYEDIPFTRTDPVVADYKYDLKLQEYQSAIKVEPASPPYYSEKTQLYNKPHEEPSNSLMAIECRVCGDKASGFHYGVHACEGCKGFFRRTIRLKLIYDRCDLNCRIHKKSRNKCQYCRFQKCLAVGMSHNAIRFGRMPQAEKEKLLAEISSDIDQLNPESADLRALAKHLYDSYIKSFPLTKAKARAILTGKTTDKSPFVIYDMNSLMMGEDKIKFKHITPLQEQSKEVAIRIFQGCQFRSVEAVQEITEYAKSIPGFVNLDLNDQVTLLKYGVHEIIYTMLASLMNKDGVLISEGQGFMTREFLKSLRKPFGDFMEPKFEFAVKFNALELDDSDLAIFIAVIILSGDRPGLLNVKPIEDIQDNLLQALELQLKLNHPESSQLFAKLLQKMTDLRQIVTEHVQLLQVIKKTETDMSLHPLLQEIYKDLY
rat Androgen Receptor (AR), Ar (gene 24208), sequence (P15207 whole entry, looked up): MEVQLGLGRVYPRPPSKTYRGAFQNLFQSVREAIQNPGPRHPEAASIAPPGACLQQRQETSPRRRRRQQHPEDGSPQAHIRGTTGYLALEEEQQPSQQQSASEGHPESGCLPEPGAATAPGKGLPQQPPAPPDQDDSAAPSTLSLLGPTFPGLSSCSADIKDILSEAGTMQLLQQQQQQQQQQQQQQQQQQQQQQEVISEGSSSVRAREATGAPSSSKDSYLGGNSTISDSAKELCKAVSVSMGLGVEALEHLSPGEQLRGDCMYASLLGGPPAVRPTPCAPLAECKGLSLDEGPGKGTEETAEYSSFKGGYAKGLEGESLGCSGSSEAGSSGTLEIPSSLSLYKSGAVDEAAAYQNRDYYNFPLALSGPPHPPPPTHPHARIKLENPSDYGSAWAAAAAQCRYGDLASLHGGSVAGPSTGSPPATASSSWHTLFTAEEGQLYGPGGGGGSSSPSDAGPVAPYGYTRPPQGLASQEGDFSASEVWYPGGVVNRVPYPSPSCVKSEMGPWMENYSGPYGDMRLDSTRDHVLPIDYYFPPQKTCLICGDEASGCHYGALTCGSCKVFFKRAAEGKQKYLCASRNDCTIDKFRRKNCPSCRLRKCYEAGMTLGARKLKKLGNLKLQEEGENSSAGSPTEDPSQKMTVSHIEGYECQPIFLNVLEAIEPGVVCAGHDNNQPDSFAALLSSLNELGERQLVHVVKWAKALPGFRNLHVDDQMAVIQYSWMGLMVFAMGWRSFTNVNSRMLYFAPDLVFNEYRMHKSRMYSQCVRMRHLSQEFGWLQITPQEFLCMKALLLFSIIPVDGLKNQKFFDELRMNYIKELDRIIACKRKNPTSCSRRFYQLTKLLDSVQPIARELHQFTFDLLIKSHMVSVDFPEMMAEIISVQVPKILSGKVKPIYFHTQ

In the case of `CCCCCCCCCC`, the molecule was called inactive (with PGR (gene 5241); in assay [1]; in assay [2]).

On to `COc1cc(C(C)C)c2c(c1)S(=O)(=O)N(COc1cc(=O)n3cccc(OCCN4CCCCC4)c3n1)C2=O`, for which the outcome in [3] was inactive. The AC50 in assay [2] is 4.1 µM (active); in assay [4], 6.25 µM (active).

As for `Cn1cc[nH]c1=S`, in the assay with PGR (gene 5241), the call was inactive.

Take `CCOc1ccc2[nH]cc(C(=O)NCc3ccccc3)c(=O)c2n1`: the molecule was called inactive in [4].

Take `C=CCc1cc(S(=O)(=O)c2ccc(O)c(CC=C)c2)ccc1O`: the AC50 in [5] is 4.59 µM (active); in assay [6], 4.5 µM (active); in [7], 25 µM (active); in assay [2] it was 13.2 µM (active); in assay [4] it was 0.621 µM (active).

`NC(=O)NN=Cc1ccc([N+](=O)[O-])o1`: in assay [4], the outcome was inactive.

For `O=C(NO)C1(NS(=O)(=O)c2ccc(Oc3ccc(F)cc3)cc2)CCOCC1`, in the assay with PGR (gene 5241), the AC50 is 6.3 µM (active).

Consider `C[C@@H](Oc1ccc(CNC(=O)c2cccnc2Oc2ccc3c(c2)OCO3)c(F)c1)C(=O)O`, for which the molecule was called inactive with PGR (gene 5241). For the same molecule, the AC50 in assay [4] is 13.6 µM (active).

For `C[C@]12C=CC(=O)C=C1CC[C@H]1[C@@H]3C[C@@H](O)[C@](O)(C(=O)CO)[C@@]3(C)C[C@H](O)[C@@]12F`, the call (with PGR (gene 5241); in assay [8]) was inactive. Further, the AC50 in assay [5] was 0.0746 µM (active).

As for `CCCCCCCCCCCCCCCCOS(=O)(=O)O`, the AC50 in [8] was 12.5 µM (active); in [6], 3.03 µM (active); in assay [4] it was 1.64 µM (active).

Turning to `CCCOc1ccc(S(=O)(=O)N2CCN(CC)CC2)cc1-c1nc2c(CC)n(Cc3ccccn3)nc2c(=O)[nH]1`, the result with PGR (gene 5241) was inactive.

For the molecule `CCCCCCCCN(C)C`, the outcome in assay [3] was inactive. For the same molecule, in assay [1], the AC50 is 1.88 µM (active).

As to `NC(=O)N1c2ccccc2C=Cc2ccccc21`, in the assay with PGR (gene 5241), the molecule was classed as inactive.

For `CCN(CC)C(=S)SSC(=S)N(CC)CC`, the half-maximal activity concentration (AC50) is 0.7 µM (active) in assay [8] and 25 µM (active) in assay [1]. In [2], the molecule was called inactive.

Take `OC[C@H]1O[C@@H]2O[C@H]3[C@H](O)[C@@H](O)[C@@H](O[C@H]4[C@H](O)[C@@H](O)[C@@H](O[C@H]5[C@H](O)[C@@H](O)[C@@H](O[C@H]6[C@H](O)[C@@H](O)[C@@H](O[C@H]7[C@H](O)[C@@H](O)[C@@H](O[C@H]1[C@H](O)[C@H]2O)O[C@@H]7CO)O[C@@H]6CO)O[C@@H]5CO)O[C@@H]4CO)O[C@@H]3CO`: the outcome in assay [9] was inactive.

Regarding `Cc1cccc(O)c1C`, the result in [4] was inactive.

As for `O=C(O)[C@H](O)[C@@H](O)C(=O)O`, the molecule was classed as inactive in the assay with PGR (gene 5241).

As to `CC[C@H](C)C(=O)O[C@H]1C[C@H](O)C=C2C=C[C@H](C)[C@H](CC[C@@H](O)C[C@@H](O)CC(=O)O)[C@H]21`, in assay [5], the AC50 was 15.5 µM (active).

Consider `CC(C)CCCCCCOC(=O)C1CCCCC1C(=O)OCCCCCCC(C)C` (stereo not given), for which, in assay [9], the molecule was called inactive.

Source of the values: PubChem BioAssay (EPA / NIEHS).
